BAZ2B block: blocks human BAZ2B; 4.4% of 360,000 active; AlphaScreen BAZ2B-H3K14Ac peptide displacement; Q9UIF8; Potency, µM (highest dose often 114 µM), actives largely listed as inhibitors; also: nearly all actives have a fitted effect of over 60% in size
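Protein-peptide AlphaScreen: BAZ2B 50 nM, b-H3K14Ac 50 nM, 1x PBS pH 7.4 + 0.01% Tween-20. Preincubation 30 min RT; cpd 30 min RT (top 110 uM); beads 20 min RT, light-protected.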
HP1b binding inh: HP1-beta chromodomain-methylated histone interaction inhibition; AlphaScreen HP1-beta / biotin-H3K9me3 peptide binding; 0.56% of 390,000 active; P83916; Potency, µM (top dose mostly 114 µM), actives largely listed as inhibitors; AID 540317; also: nearly all actives have a fitted effect of over 70% in size
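AlphaScreen: HP1-beta (50 nM) preformed 30 min with biotin-H3(1-18)K9me3 peptide (50 nM) in PBS pH 7.4, 0.01% Tween-20. Compound added for 30 min at RT, then streptavidin donor/nickel chelate acceptor beads (10 ug/mL) for 30 min.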
JMJD2A Tudor inh: JMJD2A Tudor domain (human) inhibition | AlphaScreen JMJD2A-Tudor / H3K4me3 peptide binding | 4.4% of 390,000 active | Potency, µM (titrated, usually from 114 µM), hits mostly inhibitors | AID 504339 | O75164; also: nearly all actives have a fitted effect of over 50% in size
Target sequence (O75164 whole entry, looked up, the tested form may be a part): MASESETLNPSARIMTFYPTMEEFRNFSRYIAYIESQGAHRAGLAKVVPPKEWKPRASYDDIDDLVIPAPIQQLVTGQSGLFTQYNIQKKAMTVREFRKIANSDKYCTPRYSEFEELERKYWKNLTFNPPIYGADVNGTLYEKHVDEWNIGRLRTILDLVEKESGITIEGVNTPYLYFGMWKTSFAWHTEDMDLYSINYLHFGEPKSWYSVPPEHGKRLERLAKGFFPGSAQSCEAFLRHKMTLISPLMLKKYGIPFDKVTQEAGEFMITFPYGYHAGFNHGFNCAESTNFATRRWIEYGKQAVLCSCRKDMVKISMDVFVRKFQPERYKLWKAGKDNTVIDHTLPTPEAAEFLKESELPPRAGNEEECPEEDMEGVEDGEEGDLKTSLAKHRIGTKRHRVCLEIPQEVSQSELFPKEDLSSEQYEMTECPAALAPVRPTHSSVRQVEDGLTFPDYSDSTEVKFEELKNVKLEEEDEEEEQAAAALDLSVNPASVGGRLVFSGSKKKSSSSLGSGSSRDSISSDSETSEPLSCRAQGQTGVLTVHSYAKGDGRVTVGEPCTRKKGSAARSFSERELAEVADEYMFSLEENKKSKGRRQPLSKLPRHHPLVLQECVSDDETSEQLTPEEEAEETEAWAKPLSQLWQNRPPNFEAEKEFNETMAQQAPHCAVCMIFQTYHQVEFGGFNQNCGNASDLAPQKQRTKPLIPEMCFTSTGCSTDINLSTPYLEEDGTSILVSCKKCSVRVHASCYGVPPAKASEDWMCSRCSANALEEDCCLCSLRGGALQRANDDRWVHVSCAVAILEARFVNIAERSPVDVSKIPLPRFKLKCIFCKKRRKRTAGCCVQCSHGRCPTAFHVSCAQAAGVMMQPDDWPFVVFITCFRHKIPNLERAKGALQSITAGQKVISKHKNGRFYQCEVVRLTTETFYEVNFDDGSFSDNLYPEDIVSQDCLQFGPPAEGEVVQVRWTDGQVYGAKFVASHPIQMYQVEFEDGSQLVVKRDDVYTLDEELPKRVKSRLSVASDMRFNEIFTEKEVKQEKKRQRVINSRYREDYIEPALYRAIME
G9a block: blocks human histone lysine methyltransferase G9a; Q96KQ7; G9a H3K9 monomethylation, AlphaScreen, 2 h; Potency, µM (top dose mostly 102 µM), most hits filed as inhibitors; 8.8% of 350,000 active; also: nearly all actives have a fitted effect of over 75% in size
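Enzyme 20 nM + cpd, 15 min RT; add b-H3K9 pep 500 nM / SAM 20 uM; 2 h RT; anti-H3K9me1 Ab 0.5 ug/mL + SA donor / anti-rabbit acceptor beads 20 ug/mL each, 10 min; AlphaScreen read.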
CtBP-E1A blk: inhibitors of CtBP/E1A interaction; 0.49% of 340,000 active; AlphaScreen GST-E1A/His-CtBP binding, 1536-well; hits give low values; AID 651724; activity change, % (no concentration beside the values); in the data active = activity change below about -65%; inconclusive = mostly about -30% to -63%
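AlphaScreen with 125 nM GST-E1A and 125 nM His-CtBP (5X stocks) in Tris pH 8.0, 300 mM NaCl, BSA, Tween 20, TCEP. Compounds preincubated 2 h at 37 deg C, then glutathione donor/nickel acceptor beads added for 1 h at 37 deg C in dark.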
Six1-Eya2 blk: Six1/Eya2 interaction inhibition | Q15475+O00167 | AlphaScreen GST-Six1/His-Eya2 binding, biochemical; hits give low values | activity change, % (test concentration not listed) | 0.56% of 360,000 active | AID 651725; in the data active = activity change below about -65%; inconclusive = mostly about -30% to -63%
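Six1/Eya2 binding was read as AlphaScreen signal after compounds were pinned into GST-Six1 plus His-tagged Eya2 (5X stock 250/500 nM) in pH 8.0 Tris/NaCl/TCEP buffer, beads added, then incubated 1 h, 37 C, dark.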
Each line names hits and unclear results; the compound was inactive in the other large screens. Only some compounds are listed: those with a hit (about 10% of all), similar ones and a draw of the others. Unless noted, calls follow the shape of the dose curve; as a rule, active = well fitted inhibition curve with a large enough effect; inconclusive = small, poorly fitted or top-dose-only effect; inactive = no such curve, though single readings can be large or run the other way.

CCN(C(=O)c1cc2cc(Br)cc(OC)c2oc1=O)c1ccccc1	none (no result: CtBP-E1A blk, Six1-Eya2 blk)
O=C(N/N=C/c1ccc(O)c(O)c1)N/N=C/c1ccc(O)c(O)c1	BAZ2B block 32µM, HP1b binding inh 35µM, JMJD2A Tudor inh 11µM, G9a block 45µM, CtBP-E1A blk inconclusive, Six1-Eya2 blk inconclusive
COc1cc(NC(=O)c2ccc(Cl)cc2)c(OC)cc1NC(=O)CN1CCCCC1	BAZ2B block 40µM, HP1b binding inh inconclusive, G9a block 50µM (no result: CtBP-E1A blk)
Cc1nn(CCCC(=O)Nc2sc3c(c2C#N)CCC3)c(C)c1[N+](=O)[O-]	BAZ2B block inconclusive, HP1b binding inh inconclusive, JMJD2A Tudor inh inconclusive, G9a block 31.6µM
CC1CCN(C(=O)c2ccc(CSc3nc4ccncc4n3Cc3ccc(F)cc3)cc2)CC1	G9a block 79µM
COc1ccc2c(c1)-c1nc(/N=C/c3ccccc3O)sc1CC2	BAZ2B block inconclusive, HP1b binding inh inconclusive, JMJD2A Tudor inh inconclusive, G9a block inconclusive
N#CCCNC(=O)CCN1CCOCC1	JMJD2A Tudor inh inconclusive, G9a block 28µM
O=C(c1sc2cc([N+](=O)[O-])ccc2c1Cl)N1CCCCC1	BAZ2B block inconclusive, HP1b binding inh inconclusive, JMJD2A Tudor inh inconclusive, G9a block inconclusive
CCC1=NN(C(=O)c2cccc(Br)c2)C(O)(c2ccc(Br)cc2)C1 (stereo not drawn)	BAZ2B block 39.8µM, JMJD2A Tudor inh inconclusive
C=CCNCCOCCOc1ccc(C)cc1[N+](=O)[O-]	BAZ2B block inconclusive, JMJD2A Tudor inh 3.16µM, G9a block 22.4µM
Cc1c(-c2ccc(Cl)cc2)noc1C1CCN(CCc2ccccc2)CC1	none (no result: BAZ2B block, HP1b binding inh, JMJD2A Tudor inh, CtBP-E1A blk, Six1-Eya2 blk)
C#CCOCCOCCOCCNc1nc(N2CCN(C(=O)[C@H](CCCCN)n3cc(CN)nn3)CC2)nc(N2CCN(C(=O)[C@H](CCC(=O)O)n3cc([C@@H](N)CCSC)nn3)CC2)n1	JMJD2A Tudor inh 89µM (no result: BAZ2B block, G9a block)
CN1CCN(S(=O)(=O)c2ccc(NC(=S)NC(=O)C(C)(C)C)cc2)CC1	G9a block 56µM (no result: CtBP-E1A blk)
OC[C@@H]1CN(Cc2ccccc2)C[C@H](n2cnc3c(NCc4ccncc4)ncnc32)O1	none (no result: BAZ2B block, HP1b binding inh, JMJD2A Tudor inh, G9a block)
COc1cc(OC)c(C(=O)C=Cc2ccc(OC)c(OC)c2)c(OC)c1	none (no result: BAZ2B block, G9a block)
CC(NC(=O)c1ccc(N(C)C)c([N+](=O)[O-])c1)c1ccc(-n2ccnc2)cc1 (stereo not drawn)	BAZ2B block inconclusive, JMJD2A Tudor inh inconclusive, G9a block 79µM
Cc1cccc(/C=C(\C#N)C(=O)Nc2ccccn2)c1	G9a block 45µM
CCCCOc1ccc(C(=O)NNC(=O)c2cnccn2)cc1OC	none (no result: BAZ2B block, G9a block)
CCc1nc2oc(C(=O)c3ccccc3)c(N)c2c2c1COC(C)(C)C2	G9a block inconclusive (no result: BAZ2B block)
Cc1ccc2[nH]c3c(c2c1)CN(C(=O)CN1CCCCC1)CC3	BAZ2B block inconclusive, G9a block 50.1µM
COc1ccc(N2CC(C(=O)N3CCc4ccccc43)CC2=O)cc1 (stereo not drawn)	none (no result: BAZ2B block, G9a block)
CCOc1cc(N)c(Cl)cc1C(=O)NCC1CN(Cc2ccc(F)cc2)CCO1 (stereo not drawn)	JMJD2A Tudor inh 50µM (no result: BAZ2B block)
Cc1ccn(-c2cc(O)c(-n3ccc(C)n3)cc2O)n1	HP1b binding inh inconclusive, JMJD2A Tudor inh inconclusive, G9a block 3.55µM (no result: CtBP-E1A blk)
CCCCC[C@@H](C)N1C[C@@H](COCc2ccccc2)Oc2cc(N3CCC[C@H]3COC)ccc2S1(=O)=O	none (no result: BAZ2B block, HP1b binding inh, JMJD2A Tudor inh, G9a block)
COc1ccccc1OCc1cc(C(=O)N(C)CCC2CCOCC2)no1	none (no result: BAZ2B block, HP1b binding inh, JMJD2A Tudor inh, G9a block)
COc1ccc(CN2C(=O)Cc3c2nc(N)c2c(N)nc(N4CCOCC4)c(C#N)c32)cc1	none (no result: CtBP-E1A blk)
COC(=O)c1ccc(COC(=O)c2ccc(C)c(S(=O)(=O)N3CCCCC3)c2)cc1	none
CCOc1cc(/C=N/N=C2/NC(=O)C(CC(=O)O)S2)ccc1OCc1ccccc1Cl (stereo not drawn)	BAZ2B block 50µM, JMJD2A Tudor inh inconclusive, G9a block inconclusive
COc1ccc(Cc2c(O)nc(SCC(=O)NC34CC5CC(CC(C5)C3)C4)[nH]c2=O)cc1	BAZ2B block inconclusive, G9a block 45µM
O=C(c1ccc(Cl)cc1)C1C2C(=O)N(c3ccccc3)C(=O)C2C2CCCN21 (stereo not drawn)	BAZ2B block inconclusive, G9a block 8.9µM
COc1ccc(CN(Cc2ccccc2)C(=O)c2ccc(OC)cc2O)cc1	none (no result: BAZ2B block, HP1b binding inh, G9a block, CtBP-E1A blk, Six1-Eya2 blk)
Cc1[nH]c2ccccc2c1CN1CCC(Cc2ccccc2)CC1	BAZ2B block 45µM, HP1b binding inh inconclusive, JMJD2A Tudor inh 0.79µM, G9a block 14µM
COc1ccccc1N(CC(=O)NC1CCCC1)C(=O)CCC(=O)Nc1ccccn1	none
Cc1cc(O)c(C(C)C)cc1N=Cc1ccc(N(C)C)cc1	HP1b binding inh 45µM, JMJD2A Tudor inh 50µM (no result: BAZ2B block, G9a block)
O=C(NCCOC(=O)C1COc2ccccc2O1)C1COc2ccccc2O1 (stereo not drawn)	G9a block inconclusive
Cc1ccccc1OCCOCCN1CCCCCC1	BAZ2B block inconclusive, HP1b binding inh inconclusive, JMJD2A Tudor inh inconclusive, G9a block 40µM
CCCS(=O)(=O)c1c(S(=O)(=O)CCC)c2cnccn2c1C(=O)c1ccc(OC)cc1	G9a block 50µM
COC(=O)c1[nH]c(C)c(/C(O)=C2\C(=O)C(=O)N(CCN(C)C)C2c2ccc(C)o2)c1C (stereo not drawn)	JMJD2A Tudor inh 35.5µM, G9a block 39.8µM
CCc1nn2c(=O)cc(COC(=O)c3ccc(NC(=O)c4cccs4)cc3)nc2s1	none (no result: CtBP-E1A blk, Six1-Eya2 blk)
Cc1c(C(=O)Nc2cccc(Cl)c2)oc2ccc(S(=O)(=O)N(C)C3CCCCC3)cc12	none (no result: CtBP-E1A blk, Six1-Eya2 blk)
